Shown are actives, neighbours in structure and some others; about 3.5% of the full set was active somewhere.
TEAD-YAP block: TEAD-YAP interaction inhibition; HEK-TIYL cells, TEAD-Gal4/YAP UAS-luciferase luminescence; inhibition, % at 9.12 µM; 640,000 compounds, 1.4% hits; in the data active = inhibition above about 32%
FBW7 activator: activators of human E3 ligase FBW7. Q969H0. AlphaScreen FBW7–phospho-cyclin E peptide binding, activator screen. normalized activity (activation), % at 26.1 µM. 650,000 compounds, 0.13% hits; in the data active = normalized activity above about 1.9%;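 also: purified mutant Fbw7 with reduced substrate affinity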
MITF inh: blocks human microphthalmia-associated transcription factor | inhibition, % at 2.6 µM | AlphaScreen MITF homodimerization, bead proximity signal | 650,000 compounds, 0.91% hits | O75030 | AID 1259374; in the data active = inhibition above about 50%
GPR151 ag: activates the human receptor GPR151; 650,000 compounds, 1% hits; PathHunter beta-arrestin GPR151 cells, luminescence; Q8TDV0; AID 1508602; activation, % at 11.2 µM; in the data active = activation above about 4.9%
GPR151 conf act: confirmation of human GPR151 activators; activation, % at 11.2 µM; shares compounds with GPR151 ag; 6,700 tested, under 10 active; GPR151 PathHunter beta-arrestin cells, luminescence, 90 min; % of EA-reagent control over plate median;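 active = mean percent activation across replicates above the confirmation screen cutoff of 4.91%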
GPR119 ag: GPR119 activation, counter-screen for GPR151 activators; shares compounds with GPR151 ag; GPR119 PathHunter beta-arrestin cells, luminescence, 90 min; 0 = compound-well median, 100 = enzyme-acceptor control; activation, % at 11.2 µM; 6,700 compounds, 0.3% hits;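 active = mean percent activation in the counterscreen above 29.09%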;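 also: counterscreen on off-target GPR119 to flag nonselective hits from the GPR151 activator screen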
Target sequence (Q8TDV5 whole entry, looked up): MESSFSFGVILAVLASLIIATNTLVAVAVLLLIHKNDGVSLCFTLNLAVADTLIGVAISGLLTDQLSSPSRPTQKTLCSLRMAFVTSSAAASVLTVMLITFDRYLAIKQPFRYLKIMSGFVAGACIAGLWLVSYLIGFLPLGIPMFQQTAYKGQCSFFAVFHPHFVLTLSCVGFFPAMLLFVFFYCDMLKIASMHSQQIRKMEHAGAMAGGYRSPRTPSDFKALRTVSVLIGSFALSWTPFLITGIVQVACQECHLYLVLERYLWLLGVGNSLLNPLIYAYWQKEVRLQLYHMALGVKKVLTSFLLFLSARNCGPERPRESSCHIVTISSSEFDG
Numbers stand for hits; i = inactive; nt = not tested or not shown.

SMILES	TEAD-YAP block	FBW7 activator	MITF inh	GPR151 ag	GPR151 conf act	GPR119 ag
CCc1ccc(C2C(C#N)=C(N)N(c3ccc(OC)cc3)C3=C2C(=O)CC(C)(C)C3)cc1 (stereo unspecified)	i	i	i	i	nt	nt
CCN(C(=O)Cn1ncc2c(=O)oc3ccc(C)cc3c21)c1ccccc1F	i	i	i	i	nt	nt
COc1ccc(NC(=O)C(=O)NCc2ccncc2)cc1	i	i	i	5.1	i	i
O=C1CCCN1CCn1cnc2c(NCc3cccc(C(F)(F)F)c3)nc(Nc3ccc(N4CCOCC4)cc3)nc21	i	i	i	5.6	i	i
Cc1ccc(NCc2ccccc2O)cc1	i	i	i	i	nt	nt
Cc1ccc(S(=O)(=O)NCCCOC(C)C)cc1	i	i	i	5.0	i	i
CCN1CCN(c2ncc(C(=O)Nc3ccccc3OC)c3ccccc23)CC1	i	i	i	i	nt	nt
O=C(NCCSCc1ccccc1)c1ccc2c(=O)n(Cc3ccc4c(c3)OCO4)c(=S)[nH]c2c1	i	i	i	i	nt	nt
COc1cccc(C2C(C#N)=C(N)Oc3c2c(O)cc2oc(=O)cc(C)c32)c1OC (stereo unspecified)	i	i	i	i	nt	nt
O=C1CCCN1CCCNc1nc(Nc2ncccn2)nc2c1ncn2-c1ccccc1	i	i	i	i	nt	nt
COCCn1c(SCC(=O)N2CC(=O)Nc3ccccc32)nnc1-c1ccoc1C	i	i	i	7.6	i	i
Cc1cn2c3c(=O)n(CC(N)=O)c(=O)n(C)c3nc2n1-c1ccc(Cl)cc1	i	i	i	5.7	i	i
Cc1cnc(Nc2ccncn2)nc1NC1CC1	i	i	i	5.7	i	i
CC(=O)N1CCc2cc(S(=O)(=O)NCCC(=O)NCCc3ccc(Cl)cc3)ccc21	i	i	i	6.5	i	i
CCc1ccc(CNCc2cc(NC(=O)c3ccccn3)cc(C(=O)N(C)C)c2)cc1	i	i	i	10.1	i	i
CC(=O)Nc1ccc(N(C)S(C)(=O)=O)cc1	i	i	i	9.3	i	i
O=C(Oc1cccc2cccnc12)c1ccc(F)cc1	i	i	i	i	nt	nt
COc1ccccc1CNC(=O)Cn1cnc2sc(C(=O)NC3CCCCC3)c(C)c2c1=O	i	i	i	i	nt	nt
CC1(C)CC(=O)c2c(oc3c(Cl)cc(NS(=O)(=O)c4ccc5ccccc5c4)cc23)C1	i	i	i	10	i	i
CN1CCOc2cc(S(=O)(=O)Nc3ccccc3F)ccc21	i	i	i	16	i	i
CCN(CC(=O)NC1CCCCCC1)S(=O)(=O)c1ccc(C)cc1	i	i	i	5.4	i	i
COc1cccc(/C=N/N(CCC#N)C2=NS(=O)(=O)c3ccccc32)c1O	i	i	i	10	i	i
CCOc1cc(/C=C(\C#N)C(=O)c2ccccc2)ccc1OCCn1c([N+](=O)[O-])cnc1C	i	i	i	8.9	i	i
O=c1c2sc(=S)n(-c3ccccc3)c2nc(SCc2csc3ccc(Cl)cc23)n1-c1ccccc1	i	i	i	i	nt	nt
COc1ccc(CN2CCN(Cc3cc(OC)c4c(c3)OCO4)CC2)cc1OC	i	i	i	i	nt	nt
SMILES	TEAD-YAP block	FBW7 activator	MITF inh	GPR151 ag	GPR151 conf act	GPR119 ag
COc1ccc(N2CCN(C(=O)c3cccc(C)c3)CC2)cc1	i	i	i	i	nt	nt
CCOC(=O)C(C)Oc1cc(Br)c(C=O)cc1OC (stereo unspecified)	i	i	i	i	nt	nt
CCCCN(CC)CC(=O)N1CCCc2c1c(=O)oc1ccc(OCCC)cc21	i	i	i	i	nt	nt
CCOc1nc(NCCC2=CCCCC2)nc(OCC)n1	i	i	i	9.8	i	i
Nc1c(-c2ccccc2)c(-c2ccccc2)nn1Cc1ccccc1	i	i	i	6.9	i	i
CC(=O)c1cccc(-c2ccc(Nc3cccc(N(C)C)c3)nc2)c1	i	i	i	i	nt	nt
COCCN(CCOC)S(=O)(=O)c1ccc(C(=O)Nc2nc(-c3ccncc3)cs2)cc1	i	i	i	8.8	i	i
Cc1ccc(-c2cccc(CN3CCN(C)C(CCO)C3)c2)o1 (stereo unspecified)	i	i	i	8.8	i	i
c1ccc(C(c2ccccc2)c2noc(C3CCNCC3)n2)cc1	i	i	i	6.9	i	i
COC(=O)CN1C(=O)Nc2ccc(Br)cc2C1c1ccccc1Cl (stereo unspecified)	i	i	i	15	i	i
OCCC1CN(Cc2cccn2-c2ccccn2)CCN1Cc1ccc(F)cc1 (stereo unspecified)	i	i	i	i	nt	nt
CN1CCCc2cc(C(CN)N3CCCCC3)ccc21 (stereo unspecified)	i	i	i	6.7	i	i
COc1ccc(-c2nc3cc(NC(=S)NC(=O)c4oc5ccccc5c4C)ccc3o2)cc1Cl	i	i	i	i	nt	nt
Cc1ccc(S(=O)(=O)/N=C2/NC(=O)/C(=C/c3ccco3)S2)cc1	i	i	i	i	nt	nt
COc1ccc(S(=O)(=O)Nc2ccc(I)cc2)cc1C	i	i	i	6.8	i	i
COC(=O)C(CCSC)NC(=O)c1ccccc1F (stereo unspecified)	i	i	i	6.9	i	i
O=C(N/N=C/c1ccccc1)C(=O)Nc1ccccc1OC(F)(F)C(F)F	i	i	i	i	nt	nt
O=C(CCSc1ccccc1)Nc1nc2ccccc2s1	i	i	i	5.0	i	i
C/C(=N/NC(=O)c1cccc(Cl)c1)c1ccc([N+](=O)[O-])o1	i	i	i	5.7	i	i
CCc1ccc(NC(=O)CSc2nc3ncccc3[nH]2)cc1	i	i	i	6.5	i	i
COc1ccc(/C=C2\C(=O)NC(=O)N(c3ccc(Br)cc3)C2=O)c(OC)c1	i	i	i	7.3	i	i
O=C(COc1ccc(Cl)cc1Cl)NC1CC2CCC1C2 (stereo unspecified)	i	i	i	5.3	i	i
COc1ccc(NC(=O)CN(C2CCCCC2)S(=O)(=O)c2ccc(C)cc2)c(OC)c1	i	i	i	i	nt	nt
S=C(NCc1ccccn1)Nc1cccc(Cl)c1	i	i	i	10.0	i	i
COCCCN1C(=O)C(=O)/C(=C(\O)c2ccc(C)cc2)C1c1ccc(F)cc1 (stereo unspecified)	i	i	i	7.6	i	i
SMILES	TEAD-YAP block	FBW7 activator	MITF inh	GPR151 ag	GPR151 conf act	GPR119 ag
COc1ccccc1N1CCN(C(c2ccc(N(C)C)cc2)c2nnnn2C(C)C)CC1 (stereo unspecified)	i	i	i	5.3	i	i
CS(=O)(=O)c1ccc2c(c1)SC1=NC(C(F)(F)F)(C(F)(F)F)NC(=O)N12	i	i	i	i	nt	nt
CCOc1cc(C2C(C(=O)OC3CCCCC3)=C(C)NC3=C2C(=O)CC(c2ccccc2)C3)cc(Br)c1O (stereo unspecified)	i	i	i	i	nt	nt
CC(C)NC(=O)CN1C(=O)COc2ccc(C(C)(C)C)cc21	i	i	i	5.8	i	i
[O-][n+]1onc2cc(Cl)c(Cl)cc21	i	i	i	i	nt	nt
Fc1ccc(-c2cc(N3CCC4(CC3)OCCO4)nc(-c3ccccn3)n2)cc1	i	i	i	i	nt	nt

High-throughput results: PubChem, The Scripps Research Institute Molecular Screening Center
